# Assay results: PubChem BioAssay (NCATS)
# Inconclusive results are not listed. Entries that show only a call come without a potency. The source made the active and inactive calls. The call rests on the fitted dose curve.
# Assay: A High-Content qHTS Against Drug Library for the Identification of Small Molecules that Inhibit DYT1 Early Onset Primary Dystonia-Associated Cell Pathology (AID 1645839)
# Details: HEK293 Flp-In EGFP-delE TorsinA, punctate imaging, 48 h; series mostly up to 46.1 µM
# Procedure, shortened: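 In this high-content image screen, delE TorsinA mislocalization in inducible Flp-In 293 cells is scored as %pathology, with cell count serving as the counterscreen. Compound exposure lasts 48 h under tetracycline induction in reduced-serum medium.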
Compound,Potency,"% pathology change, negative = correction"
CCCOC(=O)c1ccccc1,inactive,
CN(C)CCCO[C@@H]1[C@H]2OC(C)(C)O[C@H]2O[C@@H]1C(O)CO (some centres undefined),inactive,
COc1ccccc1O,inactive,
CC12CCC(CC1)C(C)(C)O2,inactive,
O=C(O)CC(O)C(=O)O (centres undefined),inactive,
CC1(C)OC(=O)NC1=O,inactive,
CC[C@@]1(c2ccccc2)NC(=O)N(C)C1=O,inactive,
O=Cc1ccccc1C=O,inactive,
CC1(C)S[C@@H]2[C@H](NC(=O)Cc3ccccc3)C(=O)N2[C@H]1C(=O)O (tested in a mixture with another compound),inactive,
Oc1ccc(C(O)CNCCCCCCNCC(O)c2ccc(O)c(O)c2)cc1O (centres undefined),inactive,
CC/C=C(\C(=O)N[C@@H]1C(=O)N2C(C(=O)OCOC(=O)C(C)(C)C)=C(COC(N)=O)CS[C@H]12)c1csc(N)n1,inactive,
N[C@@H](CSCCCO)C(=O)O,inactive,
CCOC(=O)[C@H](CCc1ccccc1)N[C@@H](C)C(=O)N1C(=O)N(C)C[C@H]1C(=O)O,inactive,
CCCCN(CCCC)CCCOC(=O)c1ccc(N)cc1,inactive,
CCOc1ccc2ccccc2c1C(=O)N[C@@H]1C(=O)N2[C@@H]1SC(C)(C)[C@@H]2C(=O)O,inactive,
CN1CCOC(c2ccccc2)c2ccccc2C1 (centres undefined),inactive,
C[C@@H]1CCN(C(=O)[C@H](CCCN=C(N)N)NS(=O)(=O)c2cccc3c2NC[C@H](C)C3)[C@@H](C(=O)O)C1,inactive,

Compound,Potency,"% pathology change, negative = correction"
COc1cc(C(=O)N2CCOCC2)cc(OC)c1OC,inactive,
O=C1OC(OC(=O)c2cccnc2Nc2cccc(C(F)(F)F)c2)c2ccccc21 (centres undefined),inactive,
O=C(O)COc1nn(Cc2ccccc2)c2ccccc12,inactive,
NCC(=O)CCC(=O)O,inactive,
CC1=C(C/C=C(\C)CCC[C@H](C)CCC[C@H](C)CCCC(C)C)C(=O)c2ccccc2C1=O,inactive,
Oc1cn2c(n1)Nc1ccc(Cl)c(Cl)c1C2,inactive,
CC(O)CN(CCN(CC(C)O)CC(C)O)CC(C)O (centres undefined),inactive,
COc1ccc2cc1Oc1cc3c(cc1OC)CC[N+](C)(C)[C@H]3Cc1ccc(cc1)Oc1c(OC)c(OC)cc3c1[C@@H](C2)[N+](C)(C)CC3,inactive,
CC(=O)Oc1c(C)c(C)c2c(c1C)CC[C@@](C)(CCC[C@H](C)CCC[C@H](C)CCCC(C)C)O2,inactive,
N[C@@H](CSSC[C@H](N)C(=O)O)C(=O)O,,10.2% [at 0.369 µM] (inactive)
N[C@H](C(=O)O)c1ccc(O)cc1,inactive,
O=S(=O)(O)NC1CCCCC1,inactive,
Cc1cccc(C)c1NC(=O)CN(CC(=O)O)CC(=O)O,inactive,
CCC(=O)Nc1ccc(O)cc1,inactive,
CC1CC(OC(=O)C(O)c2ccccc2)CC(C)(C)N1C (centres undefined),inactive,
CC(C)(C)C(=O)NCCCC(=O)O,inactive,
CC1(C)CO[C@@H](CC(=O)O)CN1,inactive,
